# MARV entry inh – blocks Marburg virus binding to or entry into cells | Marburg virus pseudotyped entry inhibition, cell reporter | Potency, µM (top dose mostly 37.8 µM), inactives show top-dose activity change, negative = inhibition, most hits filed as inhibitors | 300,000 compounds, 1.8% hits | AID 540276; calls by dose curve; tested in HEK293 cells; note: potency is the fitted concentration of half-maximal effect; % is set by controls: 0 for no effect and ±100 for the full control effect
# Shiga toxin inh – inhibitors of Shiga toxin in Vero cells; 290,000 compounds, 9.2% hits; inhibition, % at 38.7 µM; Vero cells, Shiga toxin protein synthesis inhibition reporter; in the data active = inhibition mostly above about 28%, no sharp cut-off; inactive = mostly below about 43%; note: 0% is about no effect
# Pf growth 96h – P. falciparum growth inhibition at 96 hours. 320,000 compounds, 6.9% hits. P. falciparum luciferase reporter growth, 96 h. Potency, µM (series often up to 28.7 µM), inactives show top-dose activity change, negative = inhibition, hits mostly inhibitors; note: potency is the fitted concentration of half-maximal effect; % is set by controls: 0 for no effect and ±100 for the full control effect
#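 Parasite growth measured via integrated firefly luciferase reporter in P. falciparum. Infected erythrocytes at 2% hematocrit, 0.05% parasitemia final were treated 96 hours at 37 C under 5% CO2, and luminescence was read.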
# Pf growth 48h – inhibits P. falciparum growth in the first generation, 48 h | P. falciparum luciferase growth in erythrocytes, 48 h | Potency, µM (titrated, usually from 28.7 µM), for the others: at the top dose activity change, negative = inhibition, actives largely listed as inhibitors | 310,000 compounds, 5.9% hits | AID 504832; note: potency is the fitted concentration of half-maximal effect; % is set by controls: 0 for no effect and ±100 for the full control effect
#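 Here the parasites carry a stable luciferase gene and grow inside erythrocytes in Albumax-based RPMI medium with compound for one erythrocytic cycle. Activity is scored as loss of luminescent signal.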
# CHX counter – counter-screen for Shiga toxin inhibitors: cycloheximide protein synthesis inhibition; 300,000 compounds, 12% hits; cell reporter, cycloheximide protein synthesis inhibition counterscreen; max response, %; in the data active = max response mostly above about 13%, no sharp cut-off; inactive = mostly below about 14%; note: read at 38.3 µM for the half of the compounds with a filed dose; 0% is about no effect
# Lassa entry inh – Lassa virus entry inhibition | Lassa virus pseudotype entry inhibition, cell reporter | Potency, µM (titrated, usually from 37.9 µM), for inactives: at the highest dose activity change, negative = inhibition, hits mostly inhibitors | 300,000 compounds, 1.2% hits; calls by dose curve; tested in HEK293 cells; note: potency is the fitted concentration of half-maximal effect; % is set by controls: 0 for no effect and ±100 for the full control effect; nearly all actives have a fitted effect of over 50% in size
# Numbers without * were called inactive; i = inactive; ? = inconclusive; nt = not tested or not shown; + = active, no number; [ ] = another dose, or the depositor's remark. Most compounds without a hit are left out; they make up all but 19% or so of the library. Unless noted, calls come from the whole dose curve; as a rule, active = well fitted inhibition curve with a large enough effect; inconclusive = small, poorly fitted or top-dose-only effect, or another doubt; inactive = no such curve, though single readings can be large or run the other way.
SMILES,MARV entry inh,Shiga toxin inh,Pf growth 96h,Pf growth 48h,CHX counter,Lassa entry inh
Cc1ccc2cc(C(c3nnnn3Cc3ccccc3)N3CCc4ccccc43)c(=O)[nH]c2c1C (centres undefined),?,-11,nt,10µM*,-1,-13%
CCOc1ccc(CCNC(=O)CCCn2nc(C)c3c(C)n(-c4ccccc4)nc3c2=O)cc1,nt,14,13µM*,-10%,1,nt
O=C(O)c1cccc(N2CCCC2)c1,11%,22,9.3µM*,6%,-3,17%
COc1ccc(OC)c(CN(CCN2CCOCC2)C(=O)Nc2ccccc2)c1,?,43*,39%,20%,9,-1%
Cc1cccc(N2CCN(C(=O)c3ccncc3)CC2)c1C,?,-13,-9%,-18%,-3,?
COc1ncnc2c1oc1ccccc12,nt,112*,4.7µM*,128%,48*,nt
CCn1c(=O)cc(SCC(=O)Nc2cccnc2)c2ccccc21,-1%,-3,12µM*,14%,-1,-1%
CCCc1cc(=O)oc2cc(OCC(=O)NC3CCN(Cc4ccccc4)CC3)ccc12,nt,11,?,?,-12,nt
O=C(NC1CC1)c1sc2ccccc2c1Cl,?,59*,0%,66%,32*,10%[46.1 µM]
Cc1noc(C)c1COc1ccccc1C(=O)NNC(=O)c1ccccc1F,35%,nt,?,?,nt,1%
Cc1ccc(NC(=O)c2ccc(NCCCN3CCC(C)CC3)c([N+](=O)[O-])c2)cc1F,?,-13,-23%,1.2µM*,3,-10%
O=C(CN1C(=O)C2C3C=CC(C3)C2C1=O)Nc1ccc(S(=O)(=O)Nc2nccs2)cc1 (centres undefined),nt,-8,?,39%,-1,nt
Cc1cc(CN2CCCCC2C(=O)Nc2ccc(Oc3cccnc3)cc2)oc1C (centres undefined),nt,43*,?,?,21*,nt
O=C(NCc1cccc(Cl)c1)NC(=O)c1csc([N+](=O)[O-])c1,0%,4,0%,9%,-2,nt
FC(F)(F)c1cc(-c2ccco2)nc(NCc2cccs2)n1,-42%,-6,?,-10%,-1,-8%
CN(Cc1ccccc1)S(=O)(=O)c1nnc(NC(=O)c2cccc(Cl)c2)s1,nt,nt,nt,nt,nt,12%[46.1 µM]
Cc1ccc(NC(=O)N2CCCc3ccccc32)cc1C,?,53*,-39%,100%,39*,-26%[46.1 µM]
O=C(Nc1ccc(-c2ccc([N+](=O)[O-])cc2)cc1)c1ccccc1F,2%[46.1 µM],12,10%,26%,16,-13%[46.1 µM]
O=C(COc1ncnc2ccccc12)c1ccc2c(c1)OCCO2,?,132*,414%,183%,55*,?
O=C(NCCc1ccc(Cl)cc1)c1ccc2nc(N3CCOCC3)sc2c1,nt,-5,?,17%,-1,nt
CCn1c(=NC(=O)c2ccc3c(c2)OCCO3)sc2c(C)ccc(OC)c21,nt,nt,nt,nt,nt,15%[46.1 µM]
Cc1nn(-c2nnc(NC3CCCCC3)nn2)c(C)c1Br,3.5µM*,+,?,?,47*,?
O=C1C(Cl)=C(NCc2cccnc2)C(=O)c2ccccc21,?,45*,8.3µM*,9.3µM*,22*,?
Cc1ccc(Oc2ncccc2/C=N/O)cc1,-18%,-21,80%,6%,-3,23%
CCc1ccc(NC(=O)CSc2nc3ccccc3nc2Cc2ccc(C)cc2)cc1,nt,nt,nt,nt,nt,-1%[46.1 µM]
SMILES,MARV entry inh,Shiga toxin inh,Pf growth 96h,Pf growth 48h,CHX counter,Lassa entry inh
Cc1cc(C)cc(N(CC(=O)N2CCCC2)S(C)(=O)=O)c1,9%,-2,1%,-18%,-3,?
CCOCC(=O)Nc1ccc2c(c1)OCCO2,-29%,68*,3%,112%,42*,8%
CCOc1ccccc1NC(=O)c1ccc2c(c1)C(=O)N(CC1CCCO1)C2=O (centres undefined),nt,9,15µM*,42%,4,nt
COc1ccc(/C=C/C(=O)NC(=S)NNC(=O)c2cc(OC)c(OC)c(OC)c2)cc1OC,nt,20,?,?,10,nt
COc1cccc(CN2C(=O)C3(C(C#N)=C(N)OC4=C3C(=O)CCC4)c3ccccc32)c1 (centres undefined),-1%,-8,9%,4.1µM*,-3,-16%
Cc1oc2c(CN3CCCC3)c(O)ccc2c(=O)c1-c1ccccc1,19%,11,12µM*,?,-1,-9%
CCCC(=O)Nc1nnc(-c2ccc3c(c2)OCCO3)o1,10%[46.1 µM],58*,234%,118%,31*,-5%
COc1ccc(C)cc1NC(=O)c1ccc2c(c1)C(=O)N(Cc1ccncc1)C2=O,nt,nt,1%,3%,nt,nt
N#CC(=C(O)COC(=O)c1ccc2c(c1)OCCO2)c1nc2ccccc2[nH]1,5%[46.1 µM],nt,nt,nt,nt,-16%[46.1 µM]
Cc1cccc(Nc2nnc(SCC(=O)Nc3cccnc3Cl)s2)c1,0%,25,?,-3%,27*,20%
O=C(Nc1ccc(Nc2ccccc2)cc1)c1ccco1,?,139*,nt,?,49*,-26%
O=C(NCC(c1ccco1)N1CCOCC1)c1cccc(Cl)c1 (centres undefined),-4%[46.1 µM],nt,17%,5%,nt,9%
CC(=O)CC(=O)Nc1ccc(Cl)cn1,14%[46.1 µM],-9,?,35%,-4,1%
Cc1nc(N2CCCCC2)sc1C(=O)c1cccc([N+](=O)[O-])c1,-7%[46.1 µM],84*,-65%,?,37*,-23%
CCNC(=S)NNC(=O)c1cc(-c2ccccc2C)nc2ccccc12,2%,19,?,?,2,-3%
CCC(=O)NCCC(c1ccco1)c1ccccc1OC (centres undefined),?,-3,10µM*,?,13,7%
CC(=O)Nc1c(C(N)=O)oc2ccc(Cl)cc12,nt,-15,0%,22%,-1,nt
CCN(CC)CCN(C(=O)c1ccc2ccccc2c1)c1nc2cc3c(cc2s1)OCO3,?,-7,?,?,-3,?
CCn1c(=O)c2cc(C(=O)NCCc3cccc(C)c3)sc2c2ccccc21,-19%[46.1 µM],nt,nt,nt,nt,9%[46.1 µM]
COc1ccccc1NC(=O)c1ccccc1C(=O)O,0%[46.1 µM],-7,?,34%,-2,10%
N#Cc1ccc(OCC(=O)N2CCN(c3ccc(C(F)(F)F)cn3)CC2)cc1,nt,nt,4.1µM*,?,nt,nt
CCC(C)c1ccccc1OCCCCN1CCCC1 (centres undefined),?,-13,?,?,-7,?
Clc1ccc2nc(N3CCN(c4ccccc4)CC3)sc2c1,-7%,135*,nt,i,37*,?
COC(=O)c1c(C)[nH]c(C(=O)C(C)OC(=O)C2CC2C)c1C (centres undefined),nt,nt,?,-26%,nt,nt
S=C(NC1CCCC1)N1CCN(c2ccccn2)CC1,23%,-3,2.1µM*,4%,1,6%
CC(=O)N(C)c1ccc(NC(=O)Cc2cccc3ccccc23)cc1,-26%[46.1 µM],nt,nt,nt,nt,18%
Cc1cccc(N2CCN(C(=O)C3CCCCC3)CC2)c1C,-23%,-10,?,nt,-1,-35%
CC(CCNC(=O)c1ccccc1)(CCNC(=O)c1ccccc1)[N+](=O)[O-],15%,nt,nt,nt,nt,2%
CCS(=O)(=O)Nc1cccc(-c2nc3cccnc3s2)c1,nt,131*,67%,49%,33*,nt
